Assay results from paper PMC7862700, “An all-to-all approach to the identification of sequence-specific readers for epigenetic DNA modifications on cytosine”.

Tests used:
Test in all cases: DAPPL (digital affinity profiling via proximity ligation, sequencing); 10 mM Tris-HCl pH 7.5, 50 mM NaCl, 1 mM DTT, 4% glycerol, room temperature, 30 min; GST-TFs on glutathione beads, 16-mer random dsDNA library, 0.1% formaldehyde crosslink after washing; high values mean tight binding
Details in all cases: protein: recombinant; tags: N-terminal GST; dsDNA, one strand shown
FLI1 = molecular target: T1, FLI1 (Homo sapiens, UniProt Q01543 1-452)
T1 sequence: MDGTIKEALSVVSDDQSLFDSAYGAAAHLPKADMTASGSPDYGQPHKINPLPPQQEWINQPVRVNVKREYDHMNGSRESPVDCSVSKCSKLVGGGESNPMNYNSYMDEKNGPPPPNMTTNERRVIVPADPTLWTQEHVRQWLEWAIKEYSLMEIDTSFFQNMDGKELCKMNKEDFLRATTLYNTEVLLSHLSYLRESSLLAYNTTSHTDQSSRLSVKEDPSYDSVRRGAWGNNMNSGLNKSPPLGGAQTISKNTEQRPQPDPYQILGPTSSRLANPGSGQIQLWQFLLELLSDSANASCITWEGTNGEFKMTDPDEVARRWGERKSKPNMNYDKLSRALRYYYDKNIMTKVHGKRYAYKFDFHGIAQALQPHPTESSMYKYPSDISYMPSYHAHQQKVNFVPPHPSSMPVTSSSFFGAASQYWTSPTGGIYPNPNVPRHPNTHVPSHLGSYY
Method in brief: (§1)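 Human transcription factors fused to GST were expressed in yeast, captured on glutathione beads, given DNA barcodes and pooled with a GST-only negative control. Pools were incubated with 200 nmole of a 16-mer random double-stranded DNA library in Tris/NaCl/DTT/glycerol buffer at room temperature for 30 min. They were then washed, crosslinked with 0.1% formaldehyde, proximity-ligated (BsaI/T4 ligase, 1 h, 37 °C), PCR-amplified and sequenced on an Illumina NextSeq500. Binding signal is each 6-mer's read frequency for a factor divided by its frequency for the GST control.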

ELK1 = molecular target: T2, ELK1 (Homo sapiens, UniProt P19419 1-428)
T2 sequence: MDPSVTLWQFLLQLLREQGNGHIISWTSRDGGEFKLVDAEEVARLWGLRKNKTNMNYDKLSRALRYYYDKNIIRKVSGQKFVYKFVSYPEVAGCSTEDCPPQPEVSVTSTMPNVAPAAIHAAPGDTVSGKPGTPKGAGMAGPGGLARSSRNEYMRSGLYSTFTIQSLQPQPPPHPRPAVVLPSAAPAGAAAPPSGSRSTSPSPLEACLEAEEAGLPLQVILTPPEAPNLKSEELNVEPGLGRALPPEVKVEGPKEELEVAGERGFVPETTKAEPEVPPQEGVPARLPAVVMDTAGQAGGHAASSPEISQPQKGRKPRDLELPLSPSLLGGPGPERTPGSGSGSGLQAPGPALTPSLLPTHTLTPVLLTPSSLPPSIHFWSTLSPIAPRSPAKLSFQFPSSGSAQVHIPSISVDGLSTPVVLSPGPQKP
Method in brief: as §1

GABPA = molecular target: T3, GABPA (Homo sapiens, UniProt Q06546 1-454)
T3 sequence: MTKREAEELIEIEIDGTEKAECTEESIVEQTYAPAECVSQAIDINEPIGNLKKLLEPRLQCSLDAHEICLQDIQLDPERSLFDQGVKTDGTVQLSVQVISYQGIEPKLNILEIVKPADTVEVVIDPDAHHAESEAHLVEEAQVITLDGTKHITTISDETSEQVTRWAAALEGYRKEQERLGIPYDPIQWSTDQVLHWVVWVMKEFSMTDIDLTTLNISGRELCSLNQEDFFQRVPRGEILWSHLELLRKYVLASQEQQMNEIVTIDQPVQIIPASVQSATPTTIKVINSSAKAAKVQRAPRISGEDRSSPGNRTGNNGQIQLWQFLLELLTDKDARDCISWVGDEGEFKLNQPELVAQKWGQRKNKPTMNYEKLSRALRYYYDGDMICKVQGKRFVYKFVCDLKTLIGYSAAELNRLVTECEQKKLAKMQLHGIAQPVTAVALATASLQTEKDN
Method in brief: as §1

ERG = molecular target: T4, ERG (Homo sapiens, UniProt P11308 1-479)
T4 sequence: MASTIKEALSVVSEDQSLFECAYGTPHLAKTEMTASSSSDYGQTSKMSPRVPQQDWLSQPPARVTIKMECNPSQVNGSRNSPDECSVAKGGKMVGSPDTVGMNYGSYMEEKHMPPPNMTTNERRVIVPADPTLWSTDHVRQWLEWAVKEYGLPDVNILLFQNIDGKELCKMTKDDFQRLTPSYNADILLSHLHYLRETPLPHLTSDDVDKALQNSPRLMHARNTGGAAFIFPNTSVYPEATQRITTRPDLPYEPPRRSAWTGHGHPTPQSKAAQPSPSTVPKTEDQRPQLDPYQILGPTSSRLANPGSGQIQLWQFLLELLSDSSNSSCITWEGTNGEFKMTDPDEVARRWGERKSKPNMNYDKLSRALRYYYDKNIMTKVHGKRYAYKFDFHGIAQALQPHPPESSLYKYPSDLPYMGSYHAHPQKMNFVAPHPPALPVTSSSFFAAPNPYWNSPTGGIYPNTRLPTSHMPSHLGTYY
Method in brief: as §1

ELF1 = ELF1 (Homo sapiens, UniProt P32519 1-619)
Method in brief: as §1

EHF = molecular target: T5, EHF (Homo sapiens, UniProt Q9NZC4 1-300)
T5 sequence: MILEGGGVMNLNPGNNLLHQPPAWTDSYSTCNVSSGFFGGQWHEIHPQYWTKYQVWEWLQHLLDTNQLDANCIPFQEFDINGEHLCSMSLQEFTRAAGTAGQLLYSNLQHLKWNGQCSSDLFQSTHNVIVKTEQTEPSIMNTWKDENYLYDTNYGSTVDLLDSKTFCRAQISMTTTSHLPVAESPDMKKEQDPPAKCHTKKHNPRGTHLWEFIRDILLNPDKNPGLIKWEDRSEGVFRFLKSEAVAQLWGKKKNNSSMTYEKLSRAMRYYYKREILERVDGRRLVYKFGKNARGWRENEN
Method in brief: as §1

SPI1 = SPI1 (Homo sapiens, UniProt P17947 1-270)
Method in brief: as §1

SPIB = SPIB (Homo sapiens, UniProt Q01892 1-262)
Method in brief: as §1

ELK3 = molecular target: T6, ELK3 (Homo sapiens, UniProt P41970 1-407)
T6 sequence: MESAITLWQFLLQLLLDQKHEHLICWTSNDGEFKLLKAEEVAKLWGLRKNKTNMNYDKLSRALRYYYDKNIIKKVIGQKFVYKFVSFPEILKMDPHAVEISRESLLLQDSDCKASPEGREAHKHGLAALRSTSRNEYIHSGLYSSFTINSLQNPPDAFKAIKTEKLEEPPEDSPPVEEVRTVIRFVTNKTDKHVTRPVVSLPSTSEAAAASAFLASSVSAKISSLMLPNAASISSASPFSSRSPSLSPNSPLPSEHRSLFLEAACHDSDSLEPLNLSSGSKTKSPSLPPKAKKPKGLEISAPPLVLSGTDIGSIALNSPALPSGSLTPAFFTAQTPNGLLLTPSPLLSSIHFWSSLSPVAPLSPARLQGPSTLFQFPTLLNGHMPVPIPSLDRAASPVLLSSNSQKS
Method in brief: as §1

FEV = molecular target: T7, FEV (Homo sapiens, UniProt Q99581 1-238)
T7 sequence: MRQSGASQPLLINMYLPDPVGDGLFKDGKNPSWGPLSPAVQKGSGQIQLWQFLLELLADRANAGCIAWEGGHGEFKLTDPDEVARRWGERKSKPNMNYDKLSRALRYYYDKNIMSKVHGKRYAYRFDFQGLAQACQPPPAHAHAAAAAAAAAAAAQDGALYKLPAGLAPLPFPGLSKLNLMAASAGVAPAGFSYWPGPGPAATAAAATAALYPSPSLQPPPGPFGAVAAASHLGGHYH
Method in brief: as §1

ETV5 = ETV5 (Homo sapiens, UniProt P41161 1-510)
Method in brief: as §1

SPIC = molecular target: T8, SPIC (Homo sapiens, UniProt Q8N5J4 1-248)
T8 sequence: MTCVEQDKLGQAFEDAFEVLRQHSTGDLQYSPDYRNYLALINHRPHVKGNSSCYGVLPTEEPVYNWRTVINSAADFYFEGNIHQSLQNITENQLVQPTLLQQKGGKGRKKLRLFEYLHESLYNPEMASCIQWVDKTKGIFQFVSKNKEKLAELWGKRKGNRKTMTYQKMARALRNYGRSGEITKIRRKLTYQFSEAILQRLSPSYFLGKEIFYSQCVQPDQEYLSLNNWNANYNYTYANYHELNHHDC
Method in brief: as §1

ELF4 = ELF4 (Homo sapiens, UniProt Q99607 1-663)
Method in brief: as §1

ELK4 = molecular target: T9, ELK4 (Homo sapiens, UniProt P28324-2 1-405)
T9 sequence: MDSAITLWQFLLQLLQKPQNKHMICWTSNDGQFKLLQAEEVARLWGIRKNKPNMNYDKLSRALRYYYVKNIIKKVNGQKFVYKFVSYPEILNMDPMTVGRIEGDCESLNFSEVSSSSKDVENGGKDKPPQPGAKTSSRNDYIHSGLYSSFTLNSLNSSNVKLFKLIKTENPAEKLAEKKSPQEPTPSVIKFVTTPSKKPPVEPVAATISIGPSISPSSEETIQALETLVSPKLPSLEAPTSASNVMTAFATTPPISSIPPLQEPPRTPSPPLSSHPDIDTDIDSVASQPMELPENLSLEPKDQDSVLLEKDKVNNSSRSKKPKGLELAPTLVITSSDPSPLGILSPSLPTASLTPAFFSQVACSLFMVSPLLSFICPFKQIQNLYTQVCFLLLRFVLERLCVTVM
Method in brief: as §1

ETV2 = molecular target: T10, ETV2 (Homo sapiens, UniProt O00321 1-342)
T10 sequence: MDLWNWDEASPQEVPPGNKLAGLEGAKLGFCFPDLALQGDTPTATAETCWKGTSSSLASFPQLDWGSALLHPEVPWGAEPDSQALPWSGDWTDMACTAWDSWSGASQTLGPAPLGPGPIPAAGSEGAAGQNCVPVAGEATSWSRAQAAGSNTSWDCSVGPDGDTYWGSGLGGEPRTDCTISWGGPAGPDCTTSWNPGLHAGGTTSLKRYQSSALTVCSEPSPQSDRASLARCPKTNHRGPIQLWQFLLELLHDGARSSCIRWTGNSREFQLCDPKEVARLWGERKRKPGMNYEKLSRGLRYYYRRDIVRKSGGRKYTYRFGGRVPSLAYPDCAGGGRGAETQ
Method in brief: as §1

ELF3 = molecular target: T11, ELF3 (Homo sapiens, UniProt P78545 1-371)
T11 sequence: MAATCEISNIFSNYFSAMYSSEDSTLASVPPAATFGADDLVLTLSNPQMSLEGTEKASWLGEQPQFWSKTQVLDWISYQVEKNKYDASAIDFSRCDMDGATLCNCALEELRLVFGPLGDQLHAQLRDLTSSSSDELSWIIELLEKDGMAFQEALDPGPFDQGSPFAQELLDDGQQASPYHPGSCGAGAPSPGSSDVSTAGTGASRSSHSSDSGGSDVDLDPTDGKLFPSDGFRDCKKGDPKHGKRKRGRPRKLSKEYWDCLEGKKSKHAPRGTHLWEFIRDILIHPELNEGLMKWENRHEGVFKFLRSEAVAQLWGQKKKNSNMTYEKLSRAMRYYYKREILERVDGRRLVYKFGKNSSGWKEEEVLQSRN
Method in brief: as §1

ETV1 = ETV1 (Homo sapiens, UniProt P50549 1-477)
Method in brief: as §1

Chain of ETV5 (P41161 whole entry): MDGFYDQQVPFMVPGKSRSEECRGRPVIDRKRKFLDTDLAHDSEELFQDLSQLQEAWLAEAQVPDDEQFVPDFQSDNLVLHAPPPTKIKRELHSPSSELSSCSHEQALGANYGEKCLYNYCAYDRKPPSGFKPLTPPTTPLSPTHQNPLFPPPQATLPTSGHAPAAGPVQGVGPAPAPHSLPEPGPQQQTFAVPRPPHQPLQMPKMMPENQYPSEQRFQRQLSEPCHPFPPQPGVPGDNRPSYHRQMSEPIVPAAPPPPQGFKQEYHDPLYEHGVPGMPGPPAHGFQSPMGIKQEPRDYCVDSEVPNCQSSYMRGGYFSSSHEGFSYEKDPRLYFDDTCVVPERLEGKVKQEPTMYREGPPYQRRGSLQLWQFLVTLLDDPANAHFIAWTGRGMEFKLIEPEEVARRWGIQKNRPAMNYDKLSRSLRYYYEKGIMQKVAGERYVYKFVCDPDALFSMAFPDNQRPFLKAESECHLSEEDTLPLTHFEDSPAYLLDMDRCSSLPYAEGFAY
Chain of ELF4 (Q99607 whole entry): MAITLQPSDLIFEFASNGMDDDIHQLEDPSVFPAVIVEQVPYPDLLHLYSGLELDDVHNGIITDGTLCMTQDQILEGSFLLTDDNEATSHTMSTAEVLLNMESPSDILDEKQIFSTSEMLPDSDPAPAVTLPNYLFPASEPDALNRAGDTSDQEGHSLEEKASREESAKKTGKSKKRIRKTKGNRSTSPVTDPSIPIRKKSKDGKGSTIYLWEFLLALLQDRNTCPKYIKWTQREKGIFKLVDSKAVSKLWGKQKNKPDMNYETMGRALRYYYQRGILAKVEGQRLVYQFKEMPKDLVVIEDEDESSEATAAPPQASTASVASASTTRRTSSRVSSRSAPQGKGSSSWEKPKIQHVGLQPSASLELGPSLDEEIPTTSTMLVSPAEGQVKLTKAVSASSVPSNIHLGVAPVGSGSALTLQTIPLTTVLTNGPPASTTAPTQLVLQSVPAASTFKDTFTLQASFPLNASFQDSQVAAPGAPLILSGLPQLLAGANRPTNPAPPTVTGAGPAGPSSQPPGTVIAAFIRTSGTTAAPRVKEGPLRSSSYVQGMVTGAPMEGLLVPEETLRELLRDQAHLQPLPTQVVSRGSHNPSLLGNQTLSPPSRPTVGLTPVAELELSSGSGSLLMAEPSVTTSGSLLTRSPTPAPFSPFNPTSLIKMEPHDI
Chain of SPIB (Q01892 whole entry): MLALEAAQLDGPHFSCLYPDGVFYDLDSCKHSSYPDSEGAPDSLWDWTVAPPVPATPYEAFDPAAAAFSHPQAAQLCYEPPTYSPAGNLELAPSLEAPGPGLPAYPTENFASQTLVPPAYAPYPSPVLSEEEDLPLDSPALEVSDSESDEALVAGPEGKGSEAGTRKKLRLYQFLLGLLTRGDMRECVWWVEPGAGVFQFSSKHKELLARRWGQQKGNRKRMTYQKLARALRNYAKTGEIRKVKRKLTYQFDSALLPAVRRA
Chain of ELF1 (P32519 whole entry): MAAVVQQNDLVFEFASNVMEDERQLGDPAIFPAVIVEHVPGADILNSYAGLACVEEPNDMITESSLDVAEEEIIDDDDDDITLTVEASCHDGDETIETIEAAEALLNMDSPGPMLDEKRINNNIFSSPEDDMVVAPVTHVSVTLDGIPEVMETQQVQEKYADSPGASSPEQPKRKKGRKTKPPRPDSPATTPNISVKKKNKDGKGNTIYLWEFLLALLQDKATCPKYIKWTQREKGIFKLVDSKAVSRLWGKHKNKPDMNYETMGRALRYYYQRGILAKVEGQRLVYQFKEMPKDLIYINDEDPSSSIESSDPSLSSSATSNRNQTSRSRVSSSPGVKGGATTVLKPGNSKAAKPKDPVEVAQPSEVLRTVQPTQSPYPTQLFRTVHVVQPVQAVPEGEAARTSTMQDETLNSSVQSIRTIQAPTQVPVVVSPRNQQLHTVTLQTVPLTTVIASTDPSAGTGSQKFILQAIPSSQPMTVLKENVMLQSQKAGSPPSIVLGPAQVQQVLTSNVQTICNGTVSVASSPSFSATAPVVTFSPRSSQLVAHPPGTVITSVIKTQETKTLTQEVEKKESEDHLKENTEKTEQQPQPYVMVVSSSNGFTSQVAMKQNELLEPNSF
Chain of ETV1 (P50549 whole entry): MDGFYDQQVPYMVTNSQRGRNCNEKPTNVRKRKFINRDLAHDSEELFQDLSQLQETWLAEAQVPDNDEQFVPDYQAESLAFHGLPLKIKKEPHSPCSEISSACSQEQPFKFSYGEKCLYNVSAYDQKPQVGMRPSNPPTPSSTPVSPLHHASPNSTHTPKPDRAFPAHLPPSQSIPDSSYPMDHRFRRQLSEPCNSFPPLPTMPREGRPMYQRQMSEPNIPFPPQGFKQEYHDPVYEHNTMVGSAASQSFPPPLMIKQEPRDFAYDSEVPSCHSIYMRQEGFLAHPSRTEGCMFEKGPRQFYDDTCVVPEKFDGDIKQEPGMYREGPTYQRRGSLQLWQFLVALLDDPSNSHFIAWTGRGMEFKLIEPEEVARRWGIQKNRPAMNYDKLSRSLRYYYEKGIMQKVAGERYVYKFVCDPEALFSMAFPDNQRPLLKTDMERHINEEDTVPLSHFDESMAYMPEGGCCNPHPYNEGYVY

## GCCACT
FLI1
  binding signal: 1.17 fold enrichment (6-mer frequency, TF over GST control)
ELK1
  binding signal: 1.2 fold enrichment (6-mer frequency, TF over GST control)
GABPA
  binding signal: 1.16 fold enrichment (6-mer frequency, TF over GST control)
ERG
  binding signal: 1.23 fold enrichment (6-mer frequency, TF over GST control)
ELF1
  binding signal: 1.23 fold enrichment (6-mer frequency, TF over GST control)
EHF
  binding signal: 1.1 fold enrichment (6-mer frequency, TF over GST control)
SPI1
  binding signal: 1.17 fold enrichment (6-mer frequency, TF over GST control)
SPIB
  binding signal: 1.06 fold enrichment (6-mer frequency, TF over GST control)
ELK3
  binding signal: 1.26 fold enrichment (6-mer frequency, TF over GST control)
FEV
  binding signal: 1.31 fold enrichment (6-mer frequency, TF over GST control)
ETV5
  binding signal: 1.2 fold enrichment (6-mer frequency, TF over GST control)
SPIC
  binding signal: 1.12 fold enrichment (6-mer frequency, TF over GST control)
ELF4
  binding signal: 1.21 fold enrichment (6-mer frequency, TF over GST control)
ELK4
  binding signal: 1.24 fold enrichment (6-mer frequency, TF over GST control)
ETV2
  binding signal: 1.15 fold enrichment (6-mer frequency, TF over GST control)
ELF3
  binding signal: 1.1 fold enrichment (6-mer frequency, TF over GST control)
ETV1
  binding signal: 1.22 fold enrichment (6-mer frequency, TF over GST control)
